Source: PubChem BioAssay
Most compounds without a hit are left out; they make up all but 15% or so of the library.
Pf growth 48h: P. falciparum growth inhibition at 48 hours (one generation); Potency, µM (top dose mostly 28.7 µM), without a hit: top-dose activity change, negative = inhibition, most hits filed as inhibitors; P. falciparum luciferase growth in erythrocytes, 48 h; 310,000 compounds, 5.9% hits; further: potency means the concentration at half of the fitted maximal effect; on the % scale 0 is the no-effect control and ±100 the full control effect
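Read-out is firefly luciferase luminescence from an integrated reporter in P. falciparum, so falling signal marks reduced parasite growth. Infected erythrocytes were at 2% hematocrit and 0.1% parasitemia (final) in Albumax-supplemented RPMI 1640.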
HCV inh: inhibitors of hepatitis C virus infection | Huh7.5.1 HCVcc-Cre infection, luciferase reporter, 44 h | Potency, µM (doses to about 41.8 µM), for inactives: top-dose activity change, negative = inhibition, actives largely listed as inhibitors | 340,000 compounds, 3.4% hits | AID 651820; further: potency means the concentration at half of the fitted maximal effect; on the % scale 0 is the no-effect control and ±100 the full control effect
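Seed cells (1,000/well) for 4 h; treat with compound and infect with HCVcc-Cre, moi about 0.5. Incubate 44 h, then detect luciferase activity.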
SARS PLpro yeast: blocks SARS-CoV papain-like protease in a yeast assay | Potency, µM (doses to about 32.9 µM), for inactives: top-dose activity, positive = growth rescue, usual class: activators | S. cerevisiae expressing SARS-CoV PLpro, growth rescue | 330,000 compounds, 0.19% hits; calls by dose curve; further: potency means the concentration at half of the fitted maximal effect; 0% is about no effect; nearly all actives have a fitted effect of over 55% in size
HCMV antiviral: inhibitors of human cytomegalovirus; activity change, negative = inhibition, % at 57.5 µM; HFF cells, HCMV-luciferase reporter, 72 h; stronger effect = lower value; 410,000 compounds, 4.5% hits; in the data active means activity change below about -60%; inconclusive means no clear call, values can overlap the other calls; inactive means above about -39%; further: on the % scale 0 is the no-effect control and ±100 the full control effect
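HFF cells seeded 16 h at 37C, treated with compounds, infected with luciferase-reporter HCMV at MOI 1 PFU/cell; luciferase read at 72 h post infection, normalized to buffer-only and Salinomycin controls.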
Sm TGR block: S. mansoni TGR enzyme inhibition | 360,000 compounds, 3% hits | Potency, µM (doses to about 114 µM), for the others: top-dose activity change, negative = inhibition, actives largely listed as inhibitors | purified TGR, DTNB reduction, TNB absorbance 405 nm | AID 485364 | Q962Y6; further: potency means the concentration at half of the fitted maximal effect; on the % scale 0 is the no-effect control and ±100 the full control effect; nearly all actives have a fitted effect of over 60% in size
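TGR 20 nM + NADPH 100 uM (dispensed conc.), cpd preinc 15 min RT; start with NADPH (500 uM addition) then DTNB (15 mM addition). Kinetic TNB absorbance, 405 nm filter. Four-parameter Hill fit across titration.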
Pf growth 96h: inhibits malaria parasite growth, 96 h. P. falciparum luciferase reporter growth, 96 h. Potency, µM (series often up to 28.7 µM), inactives show top-dose activity change, negative = inhibition, hits mostly inhibitors. 320,000 compounds, 6.9% hits. AID 504834; further: potency means the concentration at half of the fitted maximal effect; on the % scale 0 is the no-effect control and ±100 the full control effect
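P. falciparum expressing integrated firefly luciferase, in erythrocytes at 2% hematocrit, 0.05% parasitemia, incubated with compounds 96 h at 37 C, 5% CO2. Growth inhibition read as loss of luminescence; two-generation exposure targets delayed-death apicoplast inhibitors.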
* = called active by the depositor; ? = inconclusive; . = no result given; ! = not confirmed by another sample; [ ] = another dose, or the depositor's remark. Unless noted, the call rests on the fitted dose curve; in most records, active means well fitted curve in the direction sought with a large enough effect; inconclusive means small, poorly fitted or top-dose-only effect, or another doubt; inactive means no such curve, though single readings can be large; an effect the other way counts as inactive or inconclusive.

SMILES	Pf growth 48h	HCV inh	SARS PLpro yeast	HCMV antiviral	Sm TGR block	Pf growth 96h
COc1cccc(/C=C2/SC(=S)N(CCCC(=O)Nc3ccc(O)cc3)C2=O)c1	?	?	0.6%	-99.4*	5.3%	?
O=C(NCc1ccco1)c1ccc2c(c1)N(Cc1ccccc1)C(=O)CS2	.	-21.4%	-31.8%	?	-31.8%	?
CCCN1CCC(=O)N([C@H](CSc2ccccc2)Cc2ccccc2)CC1	?	-9.6%	-1.2%	19.0	-28.2%	?
CCOC(=O)c1sc(NC(=O)CSc2nnc(-c3ccco3)n2CC)c(C(=O)OCC)c1C	?	10µM*!	4.3%	49.0	20µM*	.
CC(C)(C)Nc1nc(SCC(=O)Nc2ccccc2)nc(N2CCOCC2)n1	9.28µM*	?	-0.9%	9.9	-3.0%	?
C[C@@H]1CN([C@H](C)CO)C(=O)CCCn2nncc2CO[C@@H]1CN(C)C(=O)C1CC1	.	.	.	9.6	.	.
Cc1ccc(NC(=O)Cc2ccccc2F)cc1S(=O)(=O)N1CCCCCC1	?	11.2µM*	1.1%	-77.8*	7.3%	?
O=C(CCc1ccccc1)NCc1ccccc1	16.4%	8.3%	-1.2%	-18.9	2.5%	0.9%
CCOC(=O)N1CCN(C(=O)c2cnn3c(C(F)F)cc(-c4ccc(C)cc4)nc23)CC1	-3.7%	1.2%	5.3%	30.1	3.1%	31.4%
S=C(NCCc1ccccc1)Nc1ccc(Cl)cc1Cl	-4.7%	-18.9%	-1.5%	-39.9	0.7%	40.8%
COCCN(Cc1cc2cc3c(cc2nc1Cl)OCO3)C(=O)c1ccc(C)cc1	?	?	0.0%	-69.5*	-5.9%	23.2%
COc1ccccc1Cn1cc(C(=O)c2ccc(Cl)cc2)c(=O)c2ccccc21	.	.	.	-100.6*	4.0%	.
O=C(Cn1ncc2c3ccccc3n(Cc3cccc(Cl)c3)c2c1=O)NCc1cccs1	.	.	.	3.9	4.9%	.
Cc1ccc(C(=O)N2CCc3cc(CNC(=O)c4ccnn4C)ccc32)cc1	.	.	.	-70.2*	0.3%	.
C(CNC1C2CC3CC(C2)CC1C3)CN1CCOCC1 (stereo unspecified)	2.3%	-24.8%	-0.3%	-9.1	-1.9%	0.0%
O=C(CC1Nc2cccc3cccc(c23)NC1=O)Nc1ccccc1 (stereo unspecified)	-9.8%	11.3%	4.5%	22.6	-11.3%	63.3%
CCN(CC)c1ccc(NC(=O)CN2CCN(CC(=O)Nc3ccccc3OC)CC2)cc1	-27.0%	?	0.8%	7.7	1.2%	6.5%
Cc1cccc(C)c1-n1nnnc1C(c1cc2ccccc2o1)N1CCN(C/C=C/c2ccccc2)CC1 (stereo unspecified)	.	.	.	-61.9*	.	.
Cc1ccc2nc(/N=C(\N)NC(=O)NC3CCCCC3)nc(C)c2c1	?	11.2µM*	0.1%	-65.2*	10.3%	?
O=C(c1ccc(Cl)cc1)n1nc(-c2ccccc2)nc1NCc1ccco1	.	.	.	-31.3	0.0%	.
COCCNC(=O)C(c1ccc(C)o1)N(C(=O)C(=O)NC1CCCCC1)c1ccc(F)cc1 (stereo unspecified)	-18.4%	11.7%	-1.2%	-22.5	0.2%	-13.8%
CN(CC(=O)Nc1ccccc1C(F)(F)F)C(=O)c1cc(Cl)nc2ccccc12	19.1%	5.9%	-3.7%	4.7	-3.0%	?
CC(C)(C)OC(=O)N1CCC(c2c(C(=O)NCCN3CCC(Cc4ccccc4)CC3)cnn2-c2ccccc2)CC1	.	.	.	?	-2.6%	.
Cc1cccc(OCC(=O)Nc2ccc(-c3nc4cc(C)ccc4o3)c(O)c2)c1	.	.	.	57.7	0.0%	.
CCCCCCn1c(SCCCC)nc2c1c(=O)[nH]c(=O)n2C	?	10.3%	-1.8%	85.0	-13.4%	3.29µM*
SMILES	Pf growth 48h	HCV inh	SARS PLpro yeast	HCMV antiviral	Sm TGR block	Pf growth 96h
CC(C)c1ccc(NC(=O)c2csnn2)cc1	184.2%	14.1µM*	-2.6%	85.4	-0.1%	.
O=[N+]([O-])c1ccc(CNCc2cc(Cl)ccc2O)cc1	11.7µM*	?	2.1%	-9.4	-26.6%	?
O=C(Nc1ccccc1F)C1CCCN1S(=O)(=O)c1cccc2nsnc12 (stereo unspecified)	8.6%	12.4%	-2.6%	-31.8	10.1%	?
CCOc1ccccc1NC(=O)CN1C(=O)CC(c2ccco2)Sc2ccccc21 (stereo unspecified)	.	.	.	-87.0*	-17.7%	.
CCOc1ccc(-n2cc(-c3ccccc3)c3c(NCc4ccc(F)cc4)ncnc32)cc1	.	.	.	-14.5	79.4µM*	.
Cc1cccc(OCC(O)CN2CCN(c3ccccn3)CC2)c1C (stereo unspecified)	34.8%	-2.3%	9.1%	15.6	3.9%	44.7%
O=C(CN1C(=O)CCC1=O)Nc1nc(-c2ccccn2)cs1	.	?	14.2%	-61.9*	-10.5%	?
CCc1cc(SC#N)cc(C)c1NC(=O)CCl	13.1µM*	?	-18.2%	-96.1*	10µM*	?
O=C(c1ccco1)N1CCN(S(=O)(=O)c2ccc(Br)cc2)CC1	-36.1%	13.8%	-1.7%	?	-1.9%	0.0%
Cc1cc(=O)oc(C)c1C(=O)NCCCN1CCN(c2ccc(F)cc2)CC1	?	-7.9%	0.0%	-7.8	1.5%	0.738µM*
Cc1ccc(C)c(S(=O)(=O)N=Nc2c(O)[nH]c3ccccc23)c1	4.3%	-0.6%	-0.3%	14.6	6.2%	48.6%[5.75 µM]
CC1CCC(C(C)C)C(OC(=O)C[n+]2cc(-c3ccc(Cl)cc3)n3c2CCC3)C1 (stereo unspecified)	?	-15.5%	1.9%	?	-0.3%	?
O=C1N/C(=N\N=C\c2ccc3ncccc3c2)SC1Cc1ccc(SC(F)F)cc1 (stereo unspecified)	14.8%	-0.2%	2.7%	19.5	0.1%	.
Cc1ccc(-c2c[n+](Cc3ccc(Cl)c(Cl)c3)c3n2CCC3)cc1	1.65µM*	-14.0%	3.2%	-99.4*	-15.6%	0.185µM*
Cc1ccc(S(=O)(=O)c2nc(-c3ccccc3)oc2NCCCN2CCOCC2)cc1	?	10.4%	-8.3%	12.8	-22.4%	-27.5%
Cc1ccc(C)c(Cn2c3ccccc3c3cnn(CC(=O)NCCCN4CCOCC4)c(=O)c32)c1	13.1µM*	-23.7%	-0.9%	-31.4	-4.4%	?
